According to PubChem BioAssay AID624481 (The Scripps Research Institute Molecular Screening Center, 2012):
Active and inactive are the calls of the source. Rule as the data show it: active = inhibition above about 50%; inactive = the rest.

target: Prolyl endopeptidase-like (Mus musculus) (UniProt Q8C167); assay: purified PREPL inhibitors, PREPL inhibitor project, biochemical, gel-based competitive ABPP, fluorescence, HTS hits (AID 624481); conditions: at 20 µM, hits give high values
Sequence (Q8C167 whole entry, looked up): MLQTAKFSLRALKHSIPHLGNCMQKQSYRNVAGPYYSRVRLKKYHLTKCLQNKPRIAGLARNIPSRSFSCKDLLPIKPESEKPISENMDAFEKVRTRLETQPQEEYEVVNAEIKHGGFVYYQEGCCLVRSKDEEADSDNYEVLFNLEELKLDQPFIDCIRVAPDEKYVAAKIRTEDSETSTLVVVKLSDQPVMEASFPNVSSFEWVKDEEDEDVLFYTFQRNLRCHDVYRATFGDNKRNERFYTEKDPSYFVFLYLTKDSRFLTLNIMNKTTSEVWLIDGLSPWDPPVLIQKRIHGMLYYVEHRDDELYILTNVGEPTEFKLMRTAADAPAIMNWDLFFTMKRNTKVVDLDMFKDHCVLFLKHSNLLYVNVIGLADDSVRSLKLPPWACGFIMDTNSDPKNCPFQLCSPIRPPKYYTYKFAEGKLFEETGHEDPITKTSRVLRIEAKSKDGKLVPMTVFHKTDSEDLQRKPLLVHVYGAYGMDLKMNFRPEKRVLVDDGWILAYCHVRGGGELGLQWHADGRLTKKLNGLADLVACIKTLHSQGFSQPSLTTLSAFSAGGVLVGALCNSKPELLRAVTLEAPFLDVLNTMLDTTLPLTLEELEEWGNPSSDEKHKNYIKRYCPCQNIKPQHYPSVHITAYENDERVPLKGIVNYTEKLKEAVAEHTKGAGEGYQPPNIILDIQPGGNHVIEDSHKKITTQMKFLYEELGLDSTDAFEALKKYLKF

SMILES	inhibition
C=CCn1c(O)c(C(CC)=NCCc2c[nH]c3ccccc23)c(=O)[nH]c1=O	43% (inactive)
O=C(c1ccc2c(c1)N(Cc1ccccc1)CCS2)N1CCC2(CC1)OCCO2	-19% (inactive)
Cc1ccc(CN2CCSc3ccc(C(=O)N4CCC5(CC4)OCCO5)cc32)cc1	-8% (inactive)
CC(C)Cc1[nH]c(=O)c(C#N)c2c1CCC2	57% (active)
O=C(c1ccc2c(c1)N(Cc1ccc(F)cc1)CCS2)N1CCC2(CC1)OCCO2	-13% (inactive)
Clc1ccc(C[n+]2c(-c3ccccc3)cc(-c3ccccc3)cc2-c2ccccc2)cc1	-51% (inactive)
C=CCn1c(O)c(C(CC)=NCc2ccc3c(c2)OCO3)c(=O)[nH]c1=O	32% (inactive)
Cc1ccc(C[n+]2c(-c3ccc(C)cc3)cc(-c3ccc(C)cc3)cc2-c2ccc(C)cc2)cc1	1% (inactive)
Brc1ccc(-[n+]2c(-c3ccccc3)cc(-c3ccccc3)cc2-c2ccccc2)cc1	-32% (inactive)
COc1ccc2[nH]c(C)c(CCNCc3cn(C)c4ccccc34)c2c1	16% (inactive)
C1=C(c2c[nH]c3ccccc23)CCNC1	-17% (inactive)
NC(N)=NN=Cc1ccc(N(c2ccccc2)c2ccccc2)cc1	-64% (inactive)
CCOc1cccc(=NC2CCCCC2)c2c(C)[nH]c(C)c12	13% (inactive)
COc1ccc2[nH]c(C)c(CCNCc3cc(OC)c4c(c3)OCO4)c2c1	-15% (inactive)
